In the supplement of paper PMC8728848:
The sample as a whole holds a higher share of the strongest signals than the screen did.

Key:
Experiment in all cases: glycan array binding signal (z-score within array); higher = stronger binding
Conditions in all cases: glycan notation: IUPAC condensed, linker removed; mutation: D21K
[1] = biological target: GalNAc(a1-3)GalNAc(b1-3)Gal(a1-4)Gal(b1-4)GlcNAc
Outline: (§1)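 The Consortium for Functional Glycomics database supplied 3228 glycan arrays, of which those lacking an available protein sequence were dropped. The binding signal, a within-array Z-score, was averaged across arrays of the same protein sequence and across linkers. Negative scores can be read as non-binding.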

[2] = biological target: GalNAc(b1-3)Gal(a1-4)Gal(b1-4)GlcNAc(b1-3)Gal(b1-4)Glc
Outline: as §1

GalNAc(b1-3)GlcNAc = biological target: GalNAc(b1-3)GlcNAc
Outline: as §1

GalNAc3S(b1-4)GlcNAc = biological target: GalNAc3S(b1-4)GlcNAc
Outline: as §1

GalNAc4S6S(b1-4)GlcNAc = biological target: GalNAc4S6S(b1-4)GlcNAc
Outline: as §1

Glc(a1-6)Glc(a1-6)Glc = biological target: Glc(a1-6)Glc(a1-6)Glc
Outline: as §1

GlcA(b1-3)GlcNAc = biological target: GlcA(b1-3)GlcNAc
Outline: as §1

[3] = biological target: GlcNAc(b1-2)[GlcNAc(b1-6)]Man(a1-6)[GlcNAc(b1-2)Man(a1-3)]Man(b1-4)GlcNAc(b1-4)GlcNAc
Outline: as §1

GlcNAc(b1-3)Gal = biological target: GlcNAc(b1-3)Gal
Outline: as §1

GlcNAc(b1-3)Gal(b1-4)Glc = biological target: GlcNAc(b1-3)Gal(b1-4)Glc
Outline: as §1

[4] = biological target: GlcNAc(b1-3)Gal(b1-4)GlcNAc
Outline: as §1

[5] = biological target: GlcNAc(b1-3)Gal(b1-4)GlcNAc(b1-3)Gal(b1-4)GlcNAc(b1-2)Man(a1-3)[GlcNAc(b1-3)Gal(b1-4)GlcNAc(b1-3)Gal(b1-4)GlcNAc(b1-2)Man(a1-6)]Man(b1-4)GlcNAc(b1-4)[Fuc(a1-6)]GlcNAc
Outline: as §1

[6] = biological target: GlcNAc(b1-3)Gal(b1-4)GlcNAc(b1-3)Gal(b1-4)GlcNAc(b1-3)Gal(b1-4)GlcNAc(b1-2)[GlcNAc(b1-3)Gal(b1-4)GlcNAc(b1-3)Gal(b1-4)GlcNAc(b1-3)Gal(b1-4)GlcNAc(b1-6)]Man(a1-6)[GlcNAc(b1-3)Gal(b1-4)GlcNAc(b1-3)Gal(b1-4)GlcNAc(b1-3)Gal(b1-4)GlcNAc(b1-2)Man(a1-3)]Man(b1-4)GlcNAc(b1-4)[Fuc(a1-6)]GlcNAc
Outline: as §1

[7] = biological target: GlcNAc(b1-3)Gal(b1-4)GlcNAc(b1-3)Gal(b1-4)GlcNAc(b1-3)Gal(b1-4)GlcNAc(b1-3)Gal(b1-4)GlcNAc(b1-2)[GlcNAc(b1-3)Gal(b1-4)GlcNAc(b1-3)Gal(b1-4)GlcNAc(b1-3)Gal(b1-4)GlcNAc(b1-3)Gal(b1-4)GlcNAc(b1-6)]Man(a1-6)[GlcNAc(b1-3)Gal(b1-4)GlcNAc(b1-3)Gal(b1-4)GlcNAc(b1-3)Gal(b1-4)GlcNAc(b1-3)Gal(b1-4)GlcNAc(b1-2)Man(a1-3)]Man(b1-4)GlcNAc(b1-4)[Fuc(a1-6)]GlcNAc
Outline: as §1

[8] = biological target: GlcNAc(b1-3)Gal(b1-4)GlcNAc(b1-6)[GlcNAc(b1-3)Gal(b1-3)]GalNAc
Outline: as §1

[9] = biological target: GlcNAc(b1-3)[GlcNAc(b1-4)][GlcNAc(b1-6)]GlcNAc
Outline: as §1

[10] = biological target: GlcNAc(b1-3)[GlcNAc(b1-6)]Gal(b1-4)GlcNAc
Outline: as §1

[11] = biological target: Neu5Ac(a2-3)Gal(b1-3)GlcNAc6S
Outline: as §1

[12] = biological target: Neu5Ac(a2-3)Gal(b1-4)GlcNAc(b1-3)Gal(b1-4)GlcNAc(b1-3)GalNAc
Outline: as §1

[13] = biological target: Neu5Ac(a2-3)Gal(b1-4)GlcNAc(b1-3)GalNAc
Outline: as §1

[14] = biological target: Neu5Ac(a2-6)Gal(b1-4)GlcNAc(b1-2)Man
Outline: as §1

[15] = biological target: Neu5Ac(a2-6)Gal(b1-4)GlcNAc(b1-2)Man(a1-3)[Neu5Ac(a2-3)Gal(b1-4)GlcNAc(b1-2)Man(a1-6)]Man(b1-4)GlcNAc(b1-4)GlcNAc
Outline: as §1

[16] = biological target: Neu5Ac(a2-6)Gal(b1-4)GlcNAc(b1-2)Man(a1-3)[Neu5Ac(a2-6)Gal(b1-4)GlcNAc(b1-2)Man(a1-6)]Man(b1-4)GlcNAc(b1-4)GlcNAc
Outline: as §1

[17] = biological target: Neu5Ac(a2-6)Gal(b1-4)GlcNAc(b1-2)[Neu5Ac(a2-6)Gal(b1-4)GlcNAc(b1-6)]Man(a1-6)[Neu5Ac(a2-6)Gal(b1-4)GlcNAc(b1-2)Man(a1-3)][GlcNAc(b1-4)]Man(b1-4)GlcNAc(b1-4)GlcNAc
Outline: as §1

[18] = biological target: Neu5Ac(a2-6)Gal(b1-4)GlcNAc(b1-3)Gal(b1-4)GlcNAc(b1-3)Gal(b1-4)GlcNAc
Outline: as §1

[19] = biological target: Neu5Ac(a2-6)Gal(b1-4)GlcNAc(b1-3)Gal(b1-4)GlcNAc(b1-3)GalNAc
Outline: as §1

[20] = biological target: Neu5Ac(a2-6)Gal(b1-4)GlcNAc(b1-3)GalNAc
Outline: as §1

[21] = biological target: Neu5Ac(a2-8)Neu5Ac(a2-3)Gal(b1-3)GalNAc(b1-4)[Neu5Ac(a2-8)Neu5Ac(a2-3)]Gal(b1-4)Glc
Outline: as §1

Binder: KILRGVCKKIMRTFLRRISKKILTGKK [C7A (Sus scrofa)]
- glycan array binding signal (z-score) [1]: 0.64
- glycan array binding signal (z-score) [2]: 1.58
- glycan array binding signal (z-score) (GalNAc(b1-3)GlcNAc): -0.947
- glycan array binding signal (z-score) (GalNAc3S(b1-4)GlcNAc): 0.857
- glycan array binding signal (z-score) (GalNAc4S6S(b1-4)GlcNAc): 2.43
- glycan array binding signal (z-score) (Glc(a1-6)Glc(a1-6)Glc): -0.06
- glycan array binding signal (z-score) (GlcA(b1-3)GlcNAc): 0.609
- glycan array binding signal (z-score) [3]: -0.74
- glycan array binding signal (z-score) (GlcNAc(b1-3)Gal): -1.53
- glycan array binding signal (z-score) (GlcNAc(b1-3)Gal(b1-4)Glc): -0.83
- glycan array binding signal (z-score) [4]: -0.565
- glycan array binding signal (z-score) [5]: 2.43
- glycan array binding signal (z-score) [6]: 2.39
- glycan array binding signal (z-score) [7]: 2.49
- glycan array binding signal (z-score) [8]: -0.629
- glycan array binding signal (z-score) [9]: -0.24
- glycan array binding signal (z-score) [10]: 0.238
- glycan array binding signal (z-score) [11]: 1.71
- glycan array binding signal (z-score) [12]: 2.25
- glycan array binding signal (z-score) [13]: 0.438
- glycan array binding signal (z-score) [14]: -0.792
- glycan array binding signal (z-score) [15]: 0.295
- glycan array binding signal (z-score) [16]: 0.295
- glycan array binding signal (z-score) [17]: 0.348
- glycan array binding signal (z-score) [18]: 0.41
- glycan array binding signal (z-score) [19]: 0.528
- glycan array binding signal (z-score) [20]: 1.32
- glycan array binding signal (z-score) [21]: -0.48
